± gives the standard deviation.

In this test the test system is EfPiwi piRISC loaded with piRNA #1 (26 nt). As to the kind of experiment: pre-steady-state target cleavage rate (min^-1); auxiliary factor: 500 nM Ephydatia muelleri Gtsf1; guide: piRNA #1 5'p-UGAGGUAGUAGGUUGUAUAGUAUCCA; MIWI and MILI are mouse PIWI proteins and EfPiwi is from a freshwater sponge; tags in brackets are library labels; higher = faster piRNA-guided slicing of the target. The gist of the method:
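With or without 500 nM GTSF1 partner protein, 1 nM active affinity-purified piRISC carrying one synthetic guide was mixed with 0.1 nM transcribed, DNA-blocked target RNA library in HEPES–potassium acetate buffer at 33 °C for 0–8 or 0–960 min. Uncleaved targets were sequenced and normalised to depth and to weakly complementary targets, three trials were pooled, and k3 was capped at 0.0001 min^-1. The pre-steady-state cleavage rate came from a burst-and-steady-state fit.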
Consider GGAGACCUAACUAUACAACCUAGUAGCUCA, for which the “pre-steady-state target cleavage rate” value came to 0.00484 ± 0.0035.
The same measure for GGAGACGAUACUAUUCAUCCUACUACCUCA: 0.00763 ± 0.0036; for GGAGACCAUACUAUUCAACCUACUUCCUCA: 0.00483 ± 0.0048.
As to GGAGACCAAACUAUACAACCUAGUACCUCA, the “pre-steady-state target cleavage rate” value is 0.00518 ± 0.0029.
As for GGAGACGAUACUAUACAACCUCUACCUCA, the “pre-steady-state target cleavage rate” value is 0.00608 ± 0.0025.
The same measure for GGAGACCUAUGAUAUGUACCUAUUACCUCA: below 0.0001.
The same measure for GGAGACGAUACUAUACAACCAACUACCACA: 0.00406 ± 0.003.
For GGAGACGAAACUAUACAACCUACUACCUCA, the “pre-steady-state target cleavage rate” value came out at 0.0619 ± 0.022.
The same measure for GGAGACGAUACUAUACAACCUACUAGGUCA: 0.0052 ± 0.002; for GGAGACCAUUCUAAACAACCUACUACCUCA: 0.00894 ± 0.0049; for GGAGAGGAUACUAUACAACCUAGUUCCUCA: 0.00396 ± 0.0022.
In the case of GGAGUGGAUACUAUACAACCUACUAGCACA, the “pre-steady-state target cleavage rate” value is 0.00246 ± 0.0018.
The same measure for GGAGACGAUACUAUACAAGCCUACUACCUCA: 0.00444 ± 0.0036; for GGAGUGGAUACUAUACACACCUACUACCUCA: 0.0105 ± 0.005; for GGAGUGGAUAGUAUACAACCUACUUCCUCA: 0.00264 ± 0.0019.
The same measure for GGAGAGGAUACUAUACAACCAUCUACCUCA: 0.0052 ± 0.002; for GGAGACCUAUGAUAUGUACCCACUACCUCA: below 0.0001; for GGAGUGGAUACUAUACAACCUAGUUCCUCA: 0.00239 ± 0.0021.
The same measure for GGAGAGGAUACUAUACUAACCUACUACCUCA: 0.0128 ± 0.007.
Consider GGAGUGGAUACUAUACAACCUUGUACCUCA, for which the “pre-steady-state target cleavage rate” value came out at 0.00568 ± 0.0024.
The same measure for GGAGUGGAUACUAUACAACCUUACUACCUCA: 0.00695 ± 0.0034; for GGAGAGGAUACUAUAGAACCUACUAGCUCA: 0.00254 ± 0.0018; for GGAGUGGAUACUAUACAACGAUCUACCUCA: 0.00198 ± 0.0014.
With GGAGACCAUACUAUACGAACCUACUACCUCA, the “pre-steady-state target cleavage rate” value was determined as 0.0108 ± 0.0042.
The same measure for GGAGACGAUACUAUACAAUCCUACUACCUCA: 0.0069 ± 0.004; for GGAGUGGAUACUAUAGAAGCUACUACCUCA: 0.00277 ± 0.0019; for GGAGUCGAUACUAUACAAGCUACUACCUCA: 0.00581 ± 0.0024.
The same measure for GGAGACCUAUGAUAAGAACCUACUACCACA: below 0.0001; for GGAGACCUUACUAUACAACCUACUACCGCA: 0.00343 ± 0.0026; for GGAGAGGAUACUAUACAACCUUACUACCUCA: 0.00845 ± 0.0045.
The same measure for GGAGACCUUUCUAUACAACCUACUACCUGA: 0.0049 ± 0.0044.
For the sequence GGAGACCAUACUAUACAAUCCUACUACCUCA, the “pre-steady-state target cleavage rate” value was 0.00501 ± 0.0032.
Regarding GGAGACGAAACUAUACUACCUACUACCUCA, the “pre-steady-state target cleavage rate” value was determined as 0.00498 ± 0.0023.
The same measure for GGAGUGGAUACUAUACAACCUAGUAGCUCA: 0.00485 ± 0.0018; for GGAGACGAUACUAUACAACCUACUUGGUCA: 0.00312 ± 0.0021.
The same measure for GGAGACCUAUGAUAUGAUCCUAGUACCUCA: below 0.0001; for GGAGACCAAACUAUACAACCUACUACCUGA: 0.00429 ± 0.0028; for GGAGUGGAUACUAUACAACCUACAACCACA: 0.00247 ± 0.0019.
The same measure for GGAGAGGAUACUGUACAACCUACUACCUCA: 0.0789 ± 0.029.
As to GGAGACCUAUGAUAUGUACCUACUACGCUCA, the “pre-steady-state target cleavage rate” value was below 0.0001.
